# Assay outcomes (PubChem)
# This is a sample that favours compounds with a hit; in the whole collection about 4% have one here.
# CF NFkB block: inhibitors of PAF-induced NF-kB signaling, primary screen, cell-based, GFP fluorescence, uHTS. KKLEB NF-kB-GFP reporter, GFP fluorescence overnight. inhibition, % at 5 µM. actives 0.86% (n = 360,000). AID 588850, 2011;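 active means at least 50% inhibition at 5 µM, scaled per plate between neutral and stimulator controls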;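 further: PAF is a Pseudomonas aeruginosa culture filtrate used as stimulus; plate controls were PAF-stimulated DMSO wells for no effect and unstimulated DMSO wells for full effect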
# Peg3 promoter: Peg3 promoter-driven luciferase inhibitors, primary screen, cell-based, HeLa, luciferase luminescence; HeLa PEG-Prom luciferase reporter, overnight; inhibition, % at 20 µM; actives 1.7% (n = 360,000);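 active means inhibition of at least 50% at 20 µM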
# HIF-2a block: HIF-2a reporter inhibitors, primary screen, luminescence, 786-0 RCC cells; 786-0 RCC cells HIF-2a reporter, luciferase luminescence, overnight; inhibition, % at 18.8 µM; actives 0.72% (n = 360,000); AID 624352, 2012;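 active means inhibition of the luminescence signal of 40% or more relative to plate controls, in a single-dose primary screen at 18.75 µM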
# TROY NFkB inh: inhibitors of TROY-driven NF-kB signaling, primary screen, Q293 LMP1-TROYcd cells, NF-kB luciferase, uHTS; Q293 LMP1-TROYcd NF-kB luciferase reporter, 4 h; inhibition, % at 10 µM; actives 0.98% (n = 360,000); AID 1347056, 2019;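 active means compounds whose plate-normalised and pattern-corrected inhibition of the luciferase reporter signal at the single screening dose is 50% or more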
# TWEAK Fn14 block: inhibitors of TWEAK-Fn14 signaling, primary screen, luciferase reporter cells, uHTS; TWEAK-stimulated Fn14 reporter cells, luciferase luminescence, 8 h; inhibition, % at 10 µM; actives 2% (n = 360,000); AID 1159606, 2016; in the data active means inhibition above about 50%
# KKLEB tox: cytotoxicity in KKLEB CF airway cells, primary screen, cytotoxicity control for CF NF-kB inhibitor project, cell-based, uHTS, fluorescence assay plates; KKLEB CF airway cells viability, ATPlite luminescence, overnight; active compounds read low; cells stimulated with P. aeruginosa culture filtrate; actives 0.36% (n = 360,000); activity change (cytotoxicity), % at 5 µM; AID 602141, 2011;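 active means corrected activity change at or below -50% at 5 µM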
# Active calls of the source: *; . = not tested or not shown; ! = not active in a repeat.
SMILES,CF NFkB block,Peg3 promoter,HIF-2a block,TROY NFkB inh,TWEAK Fn14 block,KKLEB tox
CC(=O)OCCNc1cc(SC(C)C)c2nonc2c1[N+](=O)[O-],-16,16,-2,9,20,1
O=C(N/N=C/c1coc2ccc(Cl)cc2c1=O)c1ccncc1,45,0,22,32,54*,12
Cc1cc(S(=O)(=O)N2CCOCC2)c(C)s1,8,1,8,6,-10,-9
Cc1cc(C)c(C#N)c(SCC(=O)Nc2c(C)n(C)n(-c3ccccc3)c2=O)n1,21,10,15,1,12,-1
O=C1C(Cl)=C(N2CCC(C(=O)O)CC2)C(=O)c2ccccc21,14,5,-7,12,14,1
CCN(CC(=O)NCc1cccs1)C(=O)c1ccc(NS(=O)(=O)c2cccc([N+](=O)[O-])c2)cc1,-29,-3,-4,-21,-10,2
CCN(CC(=O)Nc1cccc(OC)c1)C(=O)C1CC(=O)N(Cc2ccccc2Cl)C1 (configuration not stated),-11,7,8,-3,9,12
O=C1NC[C@H](CCCCN2C[C@H](Cc3ccc(O)cc3)N(CCc3ccccc3)C(=O)C2=O)N(CCc2ccc(O)cc2)C1=O,.,.,10,-13,10,.
CC1CN(S(=O)(=O)c2ccc(C(=O)Nc3nc(-c4cc5ccccc5o4)cs3)cc2)CC(C)O1 (configuration not stated),50*,32,9,37,67*,-54*
Cc1cccnc1CNC(=O)C1(C)CCCN1CC(C)C (configuration not stated),8,2,10,-4,1,15
CN(C#N)c1nc(Cl)nc(Nc2cccc(Cl)c2)n1,15,99*,14,-13,-8,-2
CCOC(=O)c1c(N/C=C(\C#N)c2nc(-c3ccc(OC(C)=O)cc3)cs2)sc2c1CCC2,-14,-12,20,-23,5,-10
O=C(Nc1sc2c(c1C(=O)O)CCC2)c1ccccc1,14,-144,-144,-34,36,-1
CN1OC[C@@H]2CN(C(=S)NCCc3ccccc3)[C@H](c3ccccc3Br)C[C@@H]21,-18,18,13,-4,-21,-21
O=C(CSc1nnc(-c2c[nH]c3ccccc23)o1)N1c2ccccc2CCc2ccccc21,2,34,-3,39,63*,27
COC(=O)C1=C(C)N(Cc2ccccc2)C(=NCC(C)C)N[C@H]1c1cccc(F)c1,30,83*,2,-5,-20,-19
CC(C)(C)c1ccc(NC(=O)c2ccccc2)c([N+](=O)[O-])c1,4,-287,-236,58*,30,-2
CC(C)c1ccc(S(=O)(=O)N2CCC(C(=O)NCc3ccco3)CC2)cc1,30,-2,5,-14,5,7
Cc1ccc(NC(=O)CSc2nnc(N)s2)cc1S(=O)(=O)N1CCOCC1,-10,-14,9,-2,-8,3
COc1ccc(CCNc2ncnc3sccc23)cc1OC,-27,-11,-4,38,50*,-7
O=[N+]([O-])c1cccc2nc3ccccc3c(NCCCn3ccnc3[N+](=O)[O-])c12,-139,99*,-9,-20,-27,-13
O=C(Nc1ccc(NC(=O)c2cc3ccccc3o2)cc1)c1ccco1,-12,63*,-48,-27,-6,6
O=C(c1cnc(Cl)c(Cl)c1)N1CCN(S(=O)(=O)c2cccs2)CC1,3,18,-3,-7,-17,12
COCCCNc1nc2cc(OC)c(OC)cc2c2nc(-c3ccccc3)nn12,-42,54*,22,-8,13,5
Cc1c2ccccc2nc2ccccc12,-32,-3,-6,9,5,7
SMILES,CF NFkB block,Peg3 promoter,HIF-2a block,TROY NFkB inh,TWEAK Fn14 block,KKLEB tox
CCc1cc2c(=O)[nH]c(-c3ccccn3)nc2s1,-27,96*,-76,18,16,3
FC(F)(F)c1nc(N2CCCC2)ncc1-c1nnnn1-c1ccccc1,-1,31,17,18,51*,-4
COc1ccc(-c2[nH]ncc2CNC(C)c2cn(C)nc2C)c(F)c1 (configuration not stated),11,1,20,-16,65*,-7
COc1ccc(CN2C(=O)C(CC(=O)NCCN3CCOCC3)CC(C(=O)N3CCOCC3)=C2C)cc1 (configuration not stated),-7,-10,6,6,7,4
Cc1ccc(/C=C2\SC(=S)N(CCCC(=O)Nc3cc(C)on3)C2=O)cc1,3,24,69*,24,73*,2
CN(C)CC(CCC(CN(C)C)C(=O)c1ccccc1)C(=O)c1ccccc1 (configuration not stated),90*,109*,94*,56*,98*,-61*
CCCNC(=O)C1(C)CCCN(C/C=C/c2ccccc2)C1 (configuration not stated),-20,0,-10,-8,-7,4
Cc1ccc(NC(=O)c2ccc(N/N=C/c3cccc(O)c3)c([N+](=O)[O-])c2)cc1,20,67*,-12,-32,-75,-17
CS(=O)(=O)c1ccc2nc(NC(=O)c3cccs3)sc2c1,23,-85,-25,34,69*,-27
NC(=NCCCCCCN=C(N)/N=C(\N)Nc1ccc(Cl)cc1)/N=C(\N)Nc1ccc(Cl)cc1,20,102*!,24,28,46,23
COc1cc(NC(=O)Nc2nc(C(N)Cc3ccc(C(F)(F)F)cc3)cs2)cc(OC)c1OC (configuration not stated),-1,92*,2,14,5,2
COc1cc(-c2cc(NC=O)c3ncc(-c4ccccc4)n3c2)cc(OC)c1OC,3,51*,-66,2,25,-14
Cc1cc(C)cc(-n2ncc3c2CCCC3NC(=O)c2cc(C)n(C)n2)c1 (configuration not stated),-4,-39,-61,-2,-13,-19
CCc1ccc(-c2nc(CN3CCC(C(=O)N4CCN(c5ccccn5)CC4)CC3)c(C)o2)cc1,-2,30,-12,2,35,-20
O=C(NCCC1CCCCN1S(=O)(=O)c1cccs1)C(=O)Nc1ccc(F)cc1 (configuration not stated),-10,-63,-97,-20,20,-10
COC(=O)[C@H](CC(C)C)NC(=O)Nc1ccc2c(c1)OCCO2,16,-22,-10,32,66*,-1
O=C(O)CCCc1ccc2c(c1)CCc1ccccc1-2,-24,4,68*,27,56*,-2
Cc1ccc(/C=C/C(=O)c2c(C)nc3ccccn23)cc1,18,-235,-135,-35,52*,-9
